The values below come from publication PMC4336329 (PLoS ONE, 2015).

The whole screen tested about 310,000 compounds, of which about 14,000 (4.5%) showed an effect of 50% or more. Effects have a minus sign here. The list comes from a sample in which strong results are over-represented; it also holds similar structures and randomly drawn compounds.
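Note: peak tail current of the secondary pulse compared with the same well before compound.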

human ether-à-go-go-related gene (hERG) potassium channel, sequence (Q12809 whole entry, looked up): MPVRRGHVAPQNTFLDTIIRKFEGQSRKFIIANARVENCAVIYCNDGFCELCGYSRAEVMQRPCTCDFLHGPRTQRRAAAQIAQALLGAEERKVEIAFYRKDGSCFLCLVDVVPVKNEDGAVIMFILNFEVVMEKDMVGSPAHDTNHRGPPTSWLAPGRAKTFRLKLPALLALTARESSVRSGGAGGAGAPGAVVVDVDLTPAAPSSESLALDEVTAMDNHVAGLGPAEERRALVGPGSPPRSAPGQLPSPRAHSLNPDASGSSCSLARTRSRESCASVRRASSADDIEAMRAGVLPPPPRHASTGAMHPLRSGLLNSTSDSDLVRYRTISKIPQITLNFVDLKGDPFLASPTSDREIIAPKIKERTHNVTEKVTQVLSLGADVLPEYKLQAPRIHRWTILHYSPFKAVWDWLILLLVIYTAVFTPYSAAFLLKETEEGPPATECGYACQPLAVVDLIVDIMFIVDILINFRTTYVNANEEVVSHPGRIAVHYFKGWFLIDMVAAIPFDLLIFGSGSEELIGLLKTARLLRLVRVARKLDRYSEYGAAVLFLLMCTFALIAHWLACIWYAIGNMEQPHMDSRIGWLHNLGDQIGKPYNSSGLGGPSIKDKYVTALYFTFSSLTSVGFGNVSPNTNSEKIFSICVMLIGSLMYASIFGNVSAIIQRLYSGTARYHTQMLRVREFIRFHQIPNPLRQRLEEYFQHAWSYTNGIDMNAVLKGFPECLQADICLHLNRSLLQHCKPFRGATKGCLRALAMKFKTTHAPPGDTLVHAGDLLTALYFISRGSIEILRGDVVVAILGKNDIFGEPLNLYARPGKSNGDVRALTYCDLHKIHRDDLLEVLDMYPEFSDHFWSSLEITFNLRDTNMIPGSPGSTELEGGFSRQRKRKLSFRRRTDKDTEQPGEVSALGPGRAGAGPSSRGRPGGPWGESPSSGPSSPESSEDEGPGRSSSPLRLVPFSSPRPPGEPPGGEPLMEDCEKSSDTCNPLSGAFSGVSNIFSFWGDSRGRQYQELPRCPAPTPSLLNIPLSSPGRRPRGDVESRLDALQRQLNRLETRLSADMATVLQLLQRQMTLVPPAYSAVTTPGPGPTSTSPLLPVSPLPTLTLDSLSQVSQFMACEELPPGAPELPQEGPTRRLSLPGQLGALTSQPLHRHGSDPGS

The assay has as its target human ether-à-go-go-related gene (hERG) potassium channel (human, UniProt Q12809). Put plainly: primary screen, population patch clamp on CHO cells stably expressing hERG; higher = less effect of the substance.
As to `O=C(Cn1cccc1)N1CCN(C(c2ccccc2)c2ccccc2)CC1`, the “hERG current change (%, negative = inhibition) at 10uM” value is listed as -3.68%. On to `O=C(CN1C2CCCC1CC(NC(=O)c1ccccc1)C2)NC1CC1` (centres unmarked), for which the “hERG current change (%, negative = inhibition) at 10uM” value was 26.9%. On to `O=C(Nc1ccccc1)N(Cc1ccc(Cl)cc1)CC(O)C(F)(F)F` (centres unmarked), for which the “hERG current change (%, negative = inhibition) at 10uM” value is on record as 8.33%.

In the case of `CCOC(=O)C(Cc1ccc(OC)c([N+](=O)[O-])c1)NC(=O)CCC(=O)Nc1ccc(OC)cc1` (centres unmarked), the “hERG current change (%, negative = inhibition) at 10uM” value was determined as 1.35%.

In the case of `N#Cc1ccc(C(=O)Nc2ccc([N+](=O)[O-])cc2)c(F)c1`, the “hERG current change (%, negative = inhibition) at 10uM” value amounted to 4.42%. As for `CCOC(=O)Nc1ccc2c(c1)ncn2C1CCCCC1`, the figure is -8.98%; as for `Cc1cc(C)cc(NC(=O)C2C3C=CC4(O3)C2C(=O)N(CCCN2CCCCC2)C4C(=O)NC2CCCCC2)c1` (centres unmarked), 20.7%. `COC(=O)c1ccc(-c2noc(CN(Cc3nccn3C)C(C)C)n2)cc1`: the “hERG current change (%, negative = inhibition) at 10uM” value is listed as -37%. To `Cc1ccc(OCCC(=O)Nc2ccc3c(c2)OCO3)cc1` belongs 0.269%.

Turning to `Cc1ccc(S(=O)(=O)N(C)C)cc1[N+](=O)[O-]`, the “hERG current change (%, negative = inhibition) at 10uM” value is on record as -4.14%. In the case of `CCOc1ccc(-c2nc(C)sc2CC(=O)O)cc1`, the “hERG current change (%, negative = inhibition) at 10uM” value is 11%. As for `CCOc1ccc(-n2c(N)c(C(=O)N3CCN(C)CC3)sc2=S)cc1`, the figure is -51%; as for `N/C(Cc1ccc([N+](=O)[O-])cc1)=N\OC(=O)c1cccc(Br)c1`, -58%; as for `O=C(Cn1cnc2c(nnn2Cc2ccccc2F)c1=O)NCC1CCCO1` (centres unmarked), -3.88%. To `COCCCNC(=O)C1CCN(S(=O)(=O)N(CC(C)C)CC(C)C)CC1` belongs 13.4%; to `CC(C)(Cc1cc(CC(C)(C)C(=O)O)cc(C(C)(C)C)c1)C(=O)O`, 10.4%. To `Cc1ccc(OCCC(=O)Nc2ccc(F)c(F)c2)cc1` belongs -5.62%; to `CC(C)Oc1cccc(C(=O)C2CCCN(C(=O)c3ccoc3)C2)c1` (centres unmarked), -14.7%; to `O=C(CSc1nnc(-c2cccnc2)n1Cc1ccco1)NCc1ccc2c(c1)OCO2`, -33.2%. In the case of `O=[N+]([O-])c1ccccc1S(=O)(=O)NCCSc1ccccc1`, the “hERG current change (%, negative = inhibition) at 10uM” value was determined as 4.87%. Turning to `O=[N+]([O-])c1cccc(C(=Nc2cccc(Cl)c2)NO)c1`, the “hERG current change (%, negative = inhibition) at 10uM” value is -20%. To `CCCCCn1c(=NC(=O)c2cccnc2)c(C#N)cc2c(=O)n3cccc(C)c3nc21` belongs -54.8%; to `Cc1cc(Cl)nc(-n2nc(C)cc2C)n1`, 2.6%. On to `COc1ccc(CCN(C)C2CCCN(C(=O)Cn3cccn3)C2)cc1OC` (centres unmarked), for which the “hERG current change (%, negative = inhibition) at 10uM” value is -6.28%.

As for `COc1ccc(C(=O)Nc2c(N)nc(SCC(=O)Nc3ccc(NC(C)=O)cc3)[nH]c2=O)cc1`, the “hERG current change (%, negative = inhibition) at 10uM” value was 21.9%.

As to `CCOC(=O)c1c(-c2ccccc2)c2cc(OC)ccc2n1CCCN(C)C.Cl`, the “hERG current change (%, negative = inhibition) at 10uM” value is given as -72.4%. To `Clc1ccc(-c2nc(Cc3ccccc3)no2)cc1` belongs 11.9%. As for `Nc1ncncc1-c1ccc2ccccc2c1`, the figure is -7.48%; as for `COc1ccc(OC)c(CN2CCCCCC2)c1.O=C(O)C(=O)O`, 15.7%. To `O=S(=O)(Nc1cccc(-c2cn3cccnc3n2)c1)c1ccc(Cl)cc1` belongs 16.4%; to `COc1ccc(NC(=O)CSc2nnc3n2CCCCC3)cc1`, 8.17%.

For the compound `Cc1cccnc1NC(=O)C1CCN(S(=O)(=O)c2ccc3c(c2)CCC(=O)N3)CC1`, the “hERG current change (%, negative = inhibition) at 10uM” value was found to be 16.1%. To `CCOc1ccc(C(=O)N2CCN(c3ncccn3)CC2)cc1` belongs -9.8%; to `COc1ccc(C(=O)CCN2CCN(c3ccc(OC)cc3)CC2)cc1`, -73.1%. To `O=C1NC2=C(CCc3ccccc32)C(c2ccccc2)N1` (centres unmarked) belongs -20.8%; to `Cc1c(Cl)cccc1NC(=O)c1cc(-c2ccco2)on1`, -0.802%. With `O=C(NCC(c1ccco1)N1CCc2ccccc2C1)c1ccc(Cl)c([N+](=O)[O-])c1` (centres unmarked), the “hERG current change (%, negative = inhibition) at 10uM” value is listed as -55.5%. To `COc1ccc(N2CCN(c3ccc(C(N)=O)cc3[N+](=O)[O-])CC2)cc1` belongs 2.51%; to `CCN(CC)c1ccc(CNc2nc3ccccc3n2CCN2CCOCC2)cc1`, -79.5%.

As to `COc1cccc(N(CC(=O)N/N=C(\C)c2cccs2)S(C)(=O)=O)c1`, the “hERG current change (%, negative = inhibition) at 10uM” value is reported as 6.58%. To `COc1ccc(O)c(C(=O)c2coc(=N)c(C(=O)Nc3ccc(SC(F)F)cc3)c2)c1` belongs -69.9%; to `CCC1CCCN1Cn1cnc2c([nH]c3ccccc32)c1=O` (centres unmarked), -62.1%; to `CCOC(=O)C1CCN(CC(O)COCc2ccccc2)CC1.O=C(O)C(=O)O` (centres unmarked), -31.1%. As for `COc1ccc(Cl)cc1C(=O)C1CCCN(CCO)C1` (centres unmarked), the figure is -11.2%; as for `Cc1ccc(C(=O)NC(C)(COc2nonc2C)COc2nonc2C)cc1`, -40%. As for `COc1cc(OC)c2c(-c3ccccc3)cc(=O)oc2c1C(CCN1CCCCC1)c1ccc2c(c1)OCO2` (centres unmarked), the figure is -53.2%; as for `COc1ccccc1N1CCN(Cc2cccc(Br)c2)CC1.O=C(O)C(=O)O`, -5.27%. In the case of `O=C(CSc1nc2ccccc2c(=O)[nH]1)Nc1ccccc1C(F)(F)F`, the “hERG current change (%, negative = inhibition) at 10uM” value amounted to -2.68%. As for `CN(C)CCN(C(=O)c1ccc(S(=O)(=O)N(C)C)cc1)c1nc2cc3c(cc2s1)OCCO3.Cl`, the figure is -40.7%; as for `N#Cc1c(NCCCO)nc(NCc2ccccc2)c2c1CCN(Cc1ccccc1)C2`, -43.4%; as for `O=C(Cn1cccc1C(=O)c1ccccc1)NCCN1CCOCC1`, -2.26%.

In the case of `CCOC(=O)c1c(NC(=S)Nc2ccccc2)sc2c1CCN(CC)C2`, the “hERG current change (%, negative = inhibition) at 10uM” value is -81.5%. On to `CCCn1cc(CN2CCC(Cc3ccccc3)(C(=O)OCC)CC2)c(C)n1`, for which the “hERG current change (%, negative = inhibition) at 10uM” value is given as -60.4%. To `CN(c1ccccc1C(=O)N1CCCC1)S(C)(=O)=O` belongs -9.73%. To `CCN(CC)S(=O)(=O)c1ccc(Cl)c(C(=O)NCc2ccccc2Cl)c1` belongs -24.7%; to `CCCCNc1c(-c2ccc(OC)c(SC3CCCCC3)c2)nc2cc(C)ccn12.O=C(O)C(F)(F)F`, 12.6%.
